Consider nine compounds from PubChem BioAssay (NCI).

This is part of a sample that, as a whole, favours compounds with a hit. Of some 83,000 tested, about 20% had one in any assay.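 Negative percent growth values reflect cell death: -40 means 40% of the cells present at the start died, and -100 means all died.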 Values without a mark were called inactive. Activity calls are given as the source filed them. The calls were made as follows: active = growth percent below 10; inactive = the rest.

Common to all, as to experiment: NCI-60 one-dose screen, 48 h (100 = growth as untreated, 0 = no growth, -100 = all killed)
The test system of one experiment is NCI-H23 lung. The settings on record: 10 µM unless noted.
For another experiment, the system named is NCI-H226 lung. The settings on record: 10 µM unless noted.
For a further experiment, the system named is NCI-H322M lung. The settings on record: 10 µM unless noted.
The test system of a further experiment is NCI-H460 lung. The settings on record: 10 µM unless noted.
A further experiment has as its system HOP-92 NSCLC. The settings on record: 10 µM.
A further experiment has as its system NCI-H522 lung. Particulars: 10 µM.
Another experiment concerns A549/ATCC NSCLC. The settings on record: 10 µM unless noted.
Another experiment has as its system 786-0 renal. The settings on record: 10 µM unless noted.
The test system of the next experiment is DU-145 prostate. The settings on record: 10 µM unless noted.
The subject of a further experiment is K-562 leukemia. The settings on record: 10 µM unless noted.
The subject of another experiment is MALME-3M melanoma. The settings on record: 10 µM unless noted.
A further experiment has as its system MDA-MB-231 breast. Particulars: 10 µM unless noted.
Another experiment relates to RXF 393 renal. The settings on record: 10 µM unless noted.
The test system of a further experiment is SF-268 CNS. Particulars: 10 µM unless noted.
The subject of another experiment is SF-295 CNS. The settings on record: 10 µM unless noted.
A further experiment has as its system SF-539 CNS. The settings on record: 10 µM unless noted.
Another experiment deals with UACC-257 melanoma. Particulars: 10 µM unless noted.
The next experiment concerns M14 melanoma. The settings on record: 10 µM unless noted.

On to `COc1ccc(-c2nc(SCC(C)C)nc(Nc3ccc([N+](=O)[O-])cc3)c2C#N)cc1`, for which the growth in the experiment on NCI-H23 lung was 98.5%; in the experiment on NCI-H226 lung, 85.3%; in the experiment on NCI-H322M lung it was 86.8%; with NCI-H460 lung, 57%; in the experiment on HOP-92 NSCLC, 93.3%; with NCI-H522 lung it was 92%. For the same compound, the growth in the experiment on A549/ATCC NSCLC is 61.5%; with 786-0 renal it was 94.7%; in the experiment on DU-145 prostate it was 107%; in the experiment on K-562 leukemia, 93%; in the experiment on MALME-3M melanoma, 98%; in the experiment on MDA-MB-231 breast, 94.6%. The growth is 107% in the experiment on RXF 393 renal; 93.2% in the experiment with SF-268 CNS; 84.3% with SF-295 CNS; 99.8% in the experiment with SF-539 CNS; 85.2% in the experiment with UACC-257 melanoma; 103% in the experiment on M14 melanoma.

As to `COc1cc2ncnc(-n3ncc4cc(NC(=O)Nc5ccc(Cl)c(Cl)c5)ccc43)c2cc1OC`, the growth was -54% (active) in the experiment on NCI-H23 lung; -63.4% (active) in the experiment on NCI-H226 lung; -46.1% (active) in the experiment with NCI-H322M lung; -53.9% (active) in the experiment on NCI-H460 lung; -57.2% (active) with HOP-92 NSCLC; 1.38% (active) in the experiment with NCI-H522 lung. Also, the growth is 0.341% (active) in the experiment with A549/ATCC NSCLC; -43.4% (active) with 786-0 renal; 1.5% (active) in the experiment with DU-145 prostate; 10.7% in the experiment on K-562 leukemia; -44.3% (active) in the experiment with MALME-3M melanoma; -74.3% (active) in the experiment on MDA-MB-231 breast. For the same compound, the growth is -86.7% (active) with RXF 393 renal; -34.8% (active) in the experiment on SF-268 CNS; -66.8% (active) in the experiment with SF-295 CNS; -70.6% (active) with SF-539 CNS; -10.3% (active) in the experiment on UACC-257 melanoma; -41% (active) in the experiment with M14 melanoma.

As for `CC(=O)Nc1nc(C)c(C(=O)NNC(=O)Nc2ccccc2)s1`, the growth is 102% with NCI-H23 lung; 7.19% (active) in the experiment with NCI-H226 lung; 120% in the experiment on NCI-H322M lung; 108% in the experiment on NCI-H460 lung; 60.6% with HOP-92 NSCLC; 64.5% in the experiment on NCI-H522 lung. Also, the growth was 99.1% in the experiment with A549/ATCC NSCLC; 110% with 786-0 renal; 101% with DU-145 prostate; 114% in the experiment with K-562 leukemia; 126% in the experiment on MALME-3M melanoma; 89.6% with MDA-MB-231 breast. Further, the growth was 121% in the experiment with RXF 393 renal; 99.8% in the experiment with SF-268 CNS; 116% in the experiment on SF-295 CNS; 99.4% with SF-539 CNS; 116% in the experiment with UACC-257 melanoma; 107% in the experiment with M14 melanoma.

For `COC1(OC)N=C(N)C2(C#N)C3(C(=O)Nc4ccccc43)C12C#N` (stereo unspecified), the growth was 81.6% with NCI-H23 lung; 62.5% with NCI-H226 lung; 105% in the experiment on NCI-H322M lung; 104% in the experiment on NCI-H460 lung; 73% with HOP-92 NSCLC; 80.7% with NCI-H522 lung. The growth with A549/ATCC NSCLC was 104%; in the experiment on 786-0 renal, 94.3%; in the experiment on DU-145 prostate it was 68.2%; in the experiment on K-562 leukemia it was 85.3%; in the experiment with MALME-3M melanoma it was -3.2% (active); in the experiment on MDA-MB-231 breast, 73.6%. The growth in the experiment on RXF 393 renal is 61%; in the experiment on SF-268 CNS, 105%; in the experiment with SF-295 CNS, 96.4%; with SF-539 CNS it was 61.2%; in the experiment with UACC-257 melanoma, 100%.

On to `N=C(N)c1ccc(-c2ccc(-c3ccc(F)cc3)s2)cc1`, for which the growth in the experiment on NCI-H23 lung is -91.8% (active); with NCI-H226 lung it was -77.3% (active); with NCI-H322M lung, -91.2% (active); in the experiment with NCI-H460 lung, -88.9% (active); in the experiment on HOP-92 NSCLC, -86.2% (active); in the experiment with NCI-H522 lung, -58.9% (active). In addition, the growth in the experiment on A549/ATCC NSCLC was -74.2% (active); in the experiment with 786-0 renal, -82.1% (active); in the experiment on DU-145 prostate it was -92.9% (active); in the experiment with K-562 leukemia, -62.9% (active); with MALME-3M melanoma, -75.6% (active); with MDA-MB-231 breast, -86.8% (active). Besides, the growth in the experiment on RXF 393 renal was -98.4% (active); in the experiment on SF-268 CNS, -79.9% (active); with SF-295 CNS, -94.1% (active); in the experiment with SF-539 CNS, -95.4% (active); in the experiment with UACC-257 melanoma, -79.5% (active); in the experiment with M14 melanoma it was -83.1% (active).

Turning to `COC(c1ccccc1)C(Br)C(=O)c1ccccc1` (stereo unspecified), the growth in the experiment with NCI-H23 lung was 109%; in the experiment with NCI-H226 lung, 92.5%; with NCI-H322M lung, 96.2%; in the experiment on NCI-H460 lung, 127%; with HOP-92 NSCLC, 71.1%; in the experiment on NCI-H522 lung, 74.9%. Also, the growth in the experiment on A549/ATCC NSCLC was 95.3%; in the experiment on 786-0 renal it was 92.2%; in the experiment with DU-145 prostate it was 116%; in the experiment on K-562 leukemia, 93.8%; in the experiment with MALME-3M melanoma, 87.8%; with MDA-MB-231 breast, 92.9%. For the same compound, the growth is 89.4% in the experiment on RXF 393 renal; 108% with SF-268 CNS; 93.3% in the experiment on SF-295 CNS; 99.5% in the experiment on SF-539 CNS; 87.2% in the experiment with UACC-257 melanoma; 90.6% in the experiment with M14 melanoma.

For the compound `CC(=O)NNC(=O)c1sc(NC(C)=O)nc1C`, the growth in the experiment on NCI-H23 lung was 98.2%; with NCI-H226 lung it was 93.1%; with NCI-H322M lung it was 121%; with NCI-H460 lung, 108%; with HOP-92 NSCLC, 57.4%; with NCI-H522 lung it was 139%. Besides, the growth in the experiment on A549/ATCC NSCLC is 104%; in the experiment on 786-0 renal, 122%; with DU-145 prostate, 113%; with K-562 leukemia it was 61.4%; in the experiment on MALME-3M melanoma it was 168%; with MDA-MB-231 breast it was 100%. The growth is 112% in the experiment on RXF 393 renal; 93.2% with SF-268 CNS; 106% with SF-295 CNS; 97.8% in the experiment with SF-539 CNS; 105% in the experiment on UACC-257 melanoma; 115% with M14 melanoma.

Turning to `Nc1nc2c(c3cnccc13)C(c1cccc(Br)c1)Cc1cnccc1-2` (stereo unspecified), the growth with NCI-H23 lung is -0.611% (active); in the experiment on NCI-H226 lung it was 25.5%; with NCI-H322M lung, 31.5%; with NCI-H460 lung, 4.41% (active); with HOP-92 NSCLC, 15.6%; in the experiment with NCI-H522 lung, 3.33% (active). For the same compound, the growth with A549/ATCC NSCLC was 13.2%; with 786-0 renal, 14.1%; in the experiment with DU-145 prostate it was 11.4%; in the experiment on K-562 leukemia it was 9.88% (active); in the experiment with MALME-3M melanoma, 36.1%; with MDA-MB-231 breast, 4.34% (active). In addition, the growth with RXF 393 renal was 7.59% (active); with SF-268 CNS, 20.3%; in the experiment with SF-295 CNS it was 13.6%; in the experiment on SF-539 CNS, -15.9% (active); with UACC-257 melanoma it was 55.5%; with M14 melanoma, -12.7% (active).

Consider `Cc1ccc([C@@H]2C[C@H](O)Cc3ccccc3N2)s1`, for which the growth is 90.7% with NCI-H23 lung; 124% in the experiment on NCI-H226 lung; 110% in the experiment with NCI-H322M lung; 101% with NCI-H460 lung; 78.8% in the experiment with HOP-92 NSCLC; 117% in the experiment on NCI-H522 lung. Further, the growth with A549/ATCC NSCLC was 104%; in the experiment with 786-0 renal, 114%; in the experiment on DU-145 prostate, 111%; with K-562 leukemia, 101%; in the experiment with MALME-3M melanoma, 104%; with MDA-MB-231 breast, 102%. In addition, the growth in the experiment with RXF 393 renal was 126%; in the experiment on SF-268 CNS, 106%; in the experiment with SF-295 CNS, 107%; with SF-539 CNS, 97.4%; with UACC-257 melanoma, 100%; with M14 melanoma, 125%.
